Screening data from PubChem BioAssay.
In the library only some 7.1% were active in any assay of this set; here they are far more common.
LASV entry inh: blocks Lassa virus binding or cell entry; Potency, µM (titrated, usually from 49.2 µM), for the others: at the top dose activity change, negative = inhibition, usual class: inhibitors; AID 720533; hit rate 4.1% among 18,000; Lassa virus pseudotyped entry inhibition, cell-based qHTS
Marburg entry: Marburg virus entry inhibition. Marburg virus pseudotype entry/binding inhibition, cell-based. hit rate 6.5% among 18,000. Potency, µM (highest dose often 49.2 µM), for inactives: top-dose activity change, negative = inhibition, most hits filed as inhibitors
An asterisk follows results filed as active; ? = inconclusive; · = not tested or not shown; ! = not confirmed by another sample; [ ] = another dose, or the depositor's remark. The call rests on the fitted dose curve; tested in HEK293 cells. On the % scale 0 is the no-effect control and ±100 the full control effect; potency means the concentration at half of the fitted maximal effect.

SMILES	LASV entry inh	Marburg entry
COc1cccc([C@@H]2Oc3ccc(Br)cc3C(=O)[C@@H]2OC(=O)Nc2ccc(OC(F)F)cc2)c1	110.2%[8.59 µM]	39.4%[8.59 µM]
COC(=O)C1=C(C(=O)OC)[C@@H]2Nc3ccccc3[C@@]23C[C@@H](C(=O)OC)N(C(=O)NC(C)(C)C)C3=N1	5.4%[8.59 µM]	1.5%[8.59 µM]
C=CS(=O)(=O)O	-13.8%	22.4µM*
C=CCNC(=O)[C@H]1C=C(OC)C(=O)C[C@H](c2ccccc2)[C@H]1C	-24.2%[8.59 µM]	9.3%[8.59 µM]
CC(=O)C1=CN(CCc2c[nH]c3ccccc23)C(=O)NC1c1ccccc1 (centres undefined)	-21.0%[8.59 µM]	2.9%[8.59 µM]
C[C@@H]1N[S+](=O)([O-])c2cc(Cl)ccc2O[C@H]1c1ccccc1	6.6%	-3.0%
Cc1cccc(CNc2ccnc(-c3ccccc3CN(C)C)n2)c1	?	11.2µM*
CN1CC[C@@]23CCCCC2C1Cc1ccc(O)cc13 (some centres undefined)	8.5%	-13.6%
CC(C)(C)NCC(O)c1ccc(O)c(CO)c1 (centres undefined)	-3.7%	13.1%
C1CCC(C(CC2CCCCN2)C2CCCCC2)CC1 (centres undefined)	?	3.98µM*
CN1CCN(CCCNc2nc3ccc(Oc4ccc(NC(=O)Nc5cc(C(F)(F)F)ccc5F)cc4)cc3[nH]2)CC1	60.7%	?
CCCCN1CCC[C@H]1CNC(=O)c1cc(C#N)c2ccccc2c1OC	?	10µM*
COC(=O)C1=C(C)N(Cc2ccccc2)C(=NCC2CC2)NC1c1ccc(Br)cc1 (centres undefined)	24.2%[8.59 µM]	-10.3%[8.59 µM]
COC(=O)N1C(C)=Cc2ccccc2C1CC(C)=CC(C)=O (centres undefined)	-5.7%[8.59 µM]	-9.7%[8.59 µM]
C[C@H]1[C@@H]2O[C@H]2CCO[C@H]1c1cccc(Br)c1	-6.0%[8.59 µM]	-16.0%[8.59 µM]
c1ccc(C[C@@H](c2ccccc2)N2CCCCC2)cc1	-7.1%	?
COc1ccc(CC2NCCc3cc(OC)c(OC)cc32)cc1OC (centres undefined)	2.3%	-18.5%
CCOC(=O)[C@@]1([C@@H](NC(=O)OC)c2ccccc2)CCCC1=O	-1.8%[8.59 µM]	12.0%[8.59 µM]
C=C(C(C)=O)C(O)C=Cc1ccco1 (centres undefined)	0.2%[8.59 µM]	3.0%[8.59 µM]
Cc1ccc(O)c([C@H](CCN(C(C)C)C(C)C)c2ccccc2)c1	?	10µM*
C[C@@H]1CNCCN1S(=O)(=O)c1cccc2cnccc12	4.6%	-25.1%
COC(=O)C(O)C(O)(CCC(C)C)C(=O)OC1C(OC)=CC23CCCN2CCc2cc4c(cc2C13)OCO4 (centres undefined)	0.126µM*	0.004µM*
Cc1ccccc1-n1c(C)nc2ccccc2c1=O	?	8.4%
C/C1=C2N=C(/C=C3N=C(/C(C)=C4\[N-][C@@](C)([C@@H]5N=C1[C@](C)(CCC(=O)NCC(C)OP(=O)(O)O[C@H]1[C@@H](O)[C@@H](n6cnc7cc(C)c(C)cc76)O[C@@H]1CO)[C@H]5CC(N)=O)[C@@](C)(CC(N)=O)[C@@H]4CCC(N)=O)[C@@](C)(CC(N)=O)[C@@H]\3CCC(N)=O)C(C)(C)[C@@H]/2CCC(N)=O.CC(=O)O.[Co] (some centres undefined)	3.16µM*	2.82µM*
C=CC1(O)C(OC)=CC2C(=O)C1C(c1ccccc1)C2C (centres undefined)	·	14.1%[8.59 µM]
SMILES	LASV entry inh	Marburg entry
COc1ccc(CCN2CCC(Nc3nc4ccccc4n3Cc3ccc(F)cc3)CC2)cc1	31.6µM*!	3.98µM*
COC(=O)[C@]1(C)CC[C@@]2(C)CC[C@@]3(C)C4=CC=C5C(=CC(=O)C(O)=C5C)[C@@]4(C)CC[C@@]3(C)C2C1 (some centres undefined)	5.62µM*	3.55µM*
CN(C/C=C/c1ccccc1)Cc1cccc2ccccc12	-16.2%[17.8 µM]	3.0%
C[C@H]1CCCC(=O)N[C@@H](c2ccccc2)[C@@H](C)CCCC(=O)N[C@@H]1c1ccccc1	16.7%[8.59 µM]	28.8%[8.59 µM]
Cc1ccc(CN2CC(N3CCN(C(=O)c4ccco4)CC3)CS2(=O)=O)cc1 (centres undefined)	12.5%	26.7%
Cc1oc(-c2ccccc2NC(=O)C2CCC2)nc1CNC(=O)c1c(F)ccc(F)c1F	-9.1%	?
O=c1[nH]c2ccccc2n1CCCN1CCC(n2c(=O)[nH]c3cc(Cl)ccc32)CC1	?	12.6µM*!
COc1cccc(Nc2nccc(-c3cnn4ncccc34)n2)c1	?	0.315µM*
Cc1ccc2c(-c3ccnc(Nc4ccccc4)n3)c(-c3ccc(F)cc3)nn2n1	?	3.53µM*
COC(=O)C1=C(C(=O)OC)[C@@H]2N(Cc3ccccc3)c3ccccc3[C@@]23C[C@@H](C(=O)OC)N(C(=O)NCCBr)C3=N1	-13.6%[8.59 µM]	7.6%[8.59 µM]
COc1cc(N)c(Cl)cc1C(=O)CCC1CCN(CCNS(C)(=O)=O)CC1	?	31.6µM*!
CCN1C(=NCc2cccc(C(F)(F)F)c2)NC(c2cccc(C(F)(F)F)c2)C(C(=O)OC)=C1C (centres undefined)	-32.4%[8.59 µM]	-17.4%[8.59 µM]
CC(C)N=C(N)/N=C(\N)Nc1ccc(Cl)cc1	0.1%[17.8 µM]	-3.8%[17.8 µM]
CN1CCCCC1Cn1cc(C(=O)c2cc([N+](=O)[O-])ccc2I)c2ccccc21 (centres undefined)	?	10µM*
CC(C)CN[S+](=O)([O-])c1ccc(Br)cc1N1CCC[C@H]1CO	15.1%	13.7%
C[C@@H]1C[C@H](C)C[C@H](C)[C@@H](O)CC(=O)O[C@H]([C@H]2CCC[C@H]2C(=O)O)C/C=C/C=C(/C#N)[C@H](O)[C@@H](C)C1	?	10µM*
C=CCc1cccc(/C=N/NC(=O)CN2CCN(Cc3ccccc3)CC2)c1O	12.6µM*	?
COC1=CC2C(=O)C(C1=O)C1c3ccccc3CC21 (centres undefined)	-17.3%[8.59 µM]	-3.0%[8.59 µM]
Cc1[nH]cnc1C[C@H]1CCc2c(C)c3ccccc3n2C1=O	-13.1%	?
COC(=O)C1=C(C(=O)OC)[C@@H]2N(Cc3ccccc3)c3ccccc3[C@@]23C[C@@H](CO)N=C3N1	-9.6%[8.59 µM]	-1.2%[8.59 µM]
CC(C)CON=C1C[C@@H](O)[C@@H](O)[C@@H]2[C@H]3C(=O)N(C4CCCCC4)C(=O)[C@@H]3CC[C@@H]12	·	-20.1%[8.59 µM]
COc1cccc([C@@H]2Oc3ccc(Br)cc3C(=O)[C@@H]2OC(=O)N[C@H](C)C2CCCCC2)c1	-14.5%[8.59 µM]	-29.7%[8.59 µM]
COc1ccc2c(c1OC)C(=O)OC2C1c2cc3c(cc2CCN1C)OCO3 (centres undefined)	-1.0%	7.6%
COCC=CC1=CC2=CC(=O)C(C)(OC(=O)c3cnc4ccccc4n3)C(=O)C2=CN1Cc1ccccc1 (centres undefined)	4.2%[8.59 µM]	18.6%[8.59 µM]
C=CCC12OC3(OC)CC1[C@H](C)[C@@H](c1ccccc1)C2[C@@]3(C)O (some centres undefined)	-1.6%[8.59 µM]	0.3%[8.59 µM]
SMILES	LASV entry inh	Marburg entry
c1ccc2sc(C3(NCC4CC4)CCCCC3)cc2c1	?	14.1µM*
CCCCC/C=C\C/C=C\C/C=C\CCCCCCC(=O)NC(C)C(=O)O (centres undefined)	2.5%	-3.6%
CCCCCC(=O)N1C[C@H](n2cc(COC(=O)c3ccccc3)nn2)[C@@H](O)C[C@H]1c1ccc(OC)cc1	11.2%	9.1%
O=C(Nc1cc(C(F)(F)F)ccc1O)Nc1cc(C(F)(F)F)ccc1O	-2.7%	12.1%
O=c1[nH]c2ccccc2n1C1CCN(Cc2ccc(-c3[nH]c4cc5ncnc5cc4nc3-c3ccccc3)cc2)CC1	17.8µM*	7.08µM*
CCN1\C(=C/C=C/C=C/c2sc3ccccc3[n+]2CC)Sc2ccccc21	11.2µM*	7.08µM*
COc1cc2ncnc(Nc3ccc4c(cnn4Cc4ccccc4)c3)c2cc1OC	-23.8%	?
